BLM inh = inhibitors of human Bloom syndrome helicase BLM. 350,000 compounds, 0.2% hits. AID 2528. P54132. Potency, µM (series often up to 56.1 µM), without a hit: at the top dose activity change, negative = inhibition, hits mostly inhibitors. recombinant BLM DNA unwinding, fluorescence dequenching;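 further: plate controls were vehicle for no effect and no enzyme for full effect; nearly all actives have a fitted effect of over 35% in size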
L3MBTL1 block = L3MBTL1 (human) inhibition | Q9Y468 | AlphaScreen L3MBTL1–H3K9me1 peptide binding | Potency, µM (highest dose often 57.1 µM), without a hit: at the top dose activity, negative = inhibition, actives largely listed as inhibitors | 230,000 compounds, 0.66% hits; further: nearly all actives have a fitted effect of over 60% in size
Target sequence (Q9Y468 whole entry, looked up): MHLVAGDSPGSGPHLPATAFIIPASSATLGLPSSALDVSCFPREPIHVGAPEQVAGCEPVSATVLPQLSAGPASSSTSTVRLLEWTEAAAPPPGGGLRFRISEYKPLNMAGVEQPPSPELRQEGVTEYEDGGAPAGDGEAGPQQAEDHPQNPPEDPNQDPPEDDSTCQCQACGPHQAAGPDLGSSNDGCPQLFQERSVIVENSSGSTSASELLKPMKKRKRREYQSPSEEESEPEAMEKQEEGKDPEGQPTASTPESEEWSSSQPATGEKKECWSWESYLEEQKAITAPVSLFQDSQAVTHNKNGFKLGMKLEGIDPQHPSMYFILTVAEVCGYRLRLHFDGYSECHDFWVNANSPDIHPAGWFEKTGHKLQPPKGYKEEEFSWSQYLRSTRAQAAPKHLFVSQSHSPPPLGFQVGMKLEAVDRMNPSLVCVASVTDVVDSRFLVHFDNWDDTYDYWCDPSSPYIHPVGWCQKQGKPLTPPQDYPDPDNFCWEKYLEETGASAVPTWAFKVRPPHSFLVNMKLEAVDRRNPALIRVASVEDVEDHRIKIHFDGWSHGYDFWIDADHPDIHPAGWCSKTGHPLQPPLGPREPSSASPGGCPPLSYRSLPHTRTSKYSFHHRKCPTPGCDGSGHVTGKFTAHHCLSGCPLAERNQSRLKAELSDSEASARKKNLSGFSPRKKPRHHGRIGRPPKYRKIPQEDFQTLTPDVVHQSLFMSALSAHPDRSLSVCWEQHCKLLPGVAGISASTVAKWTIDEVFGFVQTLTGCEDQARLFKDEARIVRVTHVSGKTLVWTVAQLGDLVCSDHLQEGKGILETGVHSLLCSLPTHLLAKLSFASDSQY
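Read-out is AlphaScreen signal from streptavidin donor and nickel chelate acceptor beads (10 ug/mL final each) bridging L3MBTL1 (50 nM) and biotinylated K9-monomethylated H3(1-15) peptide (75 nM), after 30 min compound exposure at room temperature.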
APE1 inh-1 = blocks human APE1 abasic DNA cleavage; recombinant APE1, TAMRA/BHQ-2 abasic DNA cleavage fluorescence; Potency, µM (highest dose often 65.8 µM), without a hit: at the highest dose activity change, negative = inhibition, actives largely listed as inhibitors; 350,000 compounds, 0.35% hits; AID 2517;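 further: plate controls were vehicle for no effect and reference inhibitor for full effect; nearly all actives have a fitted effect of over 55% in size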
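Substrate: short duplex with […] THF abasic site, 5'-TAMRA and 3'-BHQ-2, 50 nM final. APE1 at 0.75 nM, preincubated 15 min RT with compound. Fluorescence increase from first to third read measured activity.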
RECQ1 inh = inhibitors of human RECQ1 DNA helicase | RECQ1 DNA unwinding, red fluorescence kinetic read | Potency, µM (highest dose often 57.3 µM), inactives show at the highest dose activity, negative = inhibition, hits mostly inhibitors | AID 2549 | 240,000 compounds, 0.54% hits;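 further: plate controls were vehicle for no effect and no enzyme for full effect; nearly all actives have a fitted effect of over 30% in size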
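RECQ1T1 50 nM; forked duplex (20 bp + 30-nt ss tails) 200 nM, ATP 2 mM final; pH 8.0, 2 mM MgCl2, 2.5 ug/ml poly(dI-dC); 15 min compound preincubation; discontinuous kinetic read over 2 h at RT.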
KDM4E inh = JMJD2E (human) inhibition; B2RXH2; JMJD2E catalytic domain, FDH-coupled NADH fluorescence (FDH is formaldehyde dehydrogenase); Potency, µM (highest dose often 57.1 µM), inactives show top-dose activity change, negative = inhibition, actives largely listed as inhibitors; 230,000 compounds, 1.6% hits; AID 2147; active means well fitted inhibition curve with a large enough effect, not every such curve was filed as active; inconclusive means small, poorly fitted or top-dose-only effect, or another doubt; inactive means no such curve, though single readings can be large or run the other way;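 further: 0% = wells with enzyme and -100% = buffer wells without enzyme; nearly all actives have a fitted effect of over 50% in size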
DNA dye displace = DNA dye displacement counter-screen activity | shares compounds with APE1 inh-1 | DNA fluorescent dye displacement counterscreen, fluorescence | Potency, µM (doses to about 28.5 µM), inactives show at the top dose activity change, negative = inhibition, usual class: inhibitors | 480 compounds, 7% hits | AID 2564;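 further: loss of thiazole orange fluorescence as the dye is displaced from duplex DNA; 0% = ThO with dsDNA and no compound and -100% = ThO without dsDNA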
Endo IV inh = blocks E. coli endonuclease IV DNA cleavage. E. coli Endo IV, fluorogenic AP-site DNA cleavage. Potency, µM (highest dose often 27.1 µM), for the others: at the top dose activity change, negative = inhibition, actives largely listed as inhibitors. shares compounds with APE1 inh-1. 560 compounds, 4% hits;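 further: plate controls were uninhibited enzyme wells for no effect and no enzyme buffer wells for full effect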
APE1 inh-2 = confirmation of inhibitors of human APE1 endonuclease. AID 2572. 750 compounds, 44% hits. shares compounds with APE1 inh-1. purified APE1, fluorogenic abasic-site DNA cleavage. Potency, µM (highest dose often 57.1 µM), for inactives: at the highest dose activity change, negative = inhibition, actives largely listed as inhibitors; further: nearly all actives have a fitted effect of over 30% in size
APE1 FP = compounds that displace a DNA probe from human APE1 | shares compounds with APE1 inh-1 | APE1 binding to TAMRA-labelled double-stranded DNA, fluorescence polarization displacement | Potency, µM (doses to about 28.5 µM), inactives show top-dose activity, negative = inhibition, actives largely listed as inhibitors | 480 compounds, 7% hits
* = called active by the depositor; [ ] = another dose, or the depositor's remark. The full list was thinned out, with hits kept by preference. Unless noted, the call rests on the fitted dose curve; in most records, active means well fitted curve in the direction sought with a large enough effect; inconclusive means small, poorly fitted or top-dose-only effect, or another doubt; inactive means no such curve, though single readings can be large; an effect the other way counts as inactive or inconclusive. Unless noted, on the % scale 0 is the no-effect control and ±100 the full control effect; potency means the concentration at half of the fitted maximal effect.

How did Cc1nc(N=Nc2ccc(C(=O)O)cc2)c(COP(=O)(O)O)c(C=O)c1O do in these assays?
APE1 inh-1: inconclusive; RECQ1 inh: -0.5%; KDM4E inh: 28.2µM*; Endo IV inh: -9.7%[57.1 µM]; APE1 inh-2: 14.1µM*

What do the screens show for `CC(=O)Nc1ccc(NC(=O)C(C)OC(=O)CN(C)S(=O)(=O)c2ccc(Cl)cc2)cc1` (centres undefined)?
BLM inh: -3.0%; APE1 inh-1: -0.3%; RECQ1 inh: -2.3%; KDM4E inh: 1.4%

Results for COc1ccc(C(=O)CSc2nnc(-c3ccco3)c(-c3ccco3)n2)cc1 ?
BLM inh: inconclusive; L3MBTL1 block: inconclusive; APE1 inh-1: 17.8µM*; RECQ1 inh: -26.4%; KDM4E inh: inconclusive; DNA dye displace: inconclusive; Endo IV inh: 1.2%; APE1 inh-2: inconclusive; APE1 FP: inconclusive

Results for CCOC(=O)C1CCCN(Cc2nc3ccc([N+](=O)[O-])cc3c(=O)n2-c2ccc(OC)cc2OC)C1 (centres undefined) ?
BLM inh: -11.1%; L3MBTL1 block: -2.3%; APE1 inh-1: -4.9%; RECQ1 inh: inactive; KDM4E inh: -28.6%

Results for NN1C(=O)/C(=C\c2ccco2)SC1=S ?
BLM inh: inconclusive; L3MBTL1 block: 25.1µM*; APE1 inh-1: 14.1µM*; RECQ1 inh: inconclusive; KDM4E inh: inconclusive; DNA dye displace: -10.9%; Endo IV inh: 3.6%; APE1 inh-2: inconclusive; APE1 FP: 1.4%

How did O=c1cc(-c2ccc(O)c(O)c2)oc2c1ccc1ccccc12 do in these assays?
L3MBTL1 block: -10.0%; APE1 inh-1: -13.9%

What do the screens show for `CCc1cc2c(=O)c(-c3nc4ccccc4n3C)coc2c(CN2CCN(C)CC2)c1O`?
BLM inh: -11.7%; L3MBTL1 block: 5.6%[11.4 µM]; APE1 inh-1: inconclusive; RECQ1 inh: inconclusive; KDM4E inh: inconclusive; APE1 inh-2: inconclusive

Results for Cc1ccc(-n2c(N)cc(=O)nc2SCC(=O)N2CCN(c3ccccc3)CC2)cc1 ?
BLM inh: 0.5%; APE1 inh-1: 2.0%

Results for O=Cc1ccccc1-c1cn(CCCOCc2ccccc2)nn1 ?
BLM inh: -0.5%; L3MBTL1 block: 6.2%; APE1 inh-1: 18.7%

Results for O=C(C(c1ccccc1)c1ccccc1)N(Cc1ccco1)C1CCS(=O)(=O)C1 (centres undefined) ?
BLM inh: -1.5%; L3MBTL1 block: -2.6%; APE1 inh-1: -1.0%; RECQ1 inh: 3.8%; KDM4E inh: 5.8%

How did CC1=C(C#N)c2nc(N)c(C#N)c(C)c2/C1=C\c1ccc(-c2ccccc2C(=O)O)o1 do in these assays?
BLM inh: -8.9%; L3MBTL1 block: 15.8µM*; APE1 inh-1: 25.1µM*; RECQ1 inh: 11.2µM*; KDM4E inh: inconclusive; DNA dye displace: 11.2µM*; Endo IV inh: 15.0%; APE1 inh-2: 14.1µM*; APE1 FP: 12.6µM*

What do the screens show for `O=C(O)C1C2C=CC(C2)C1C(=O)NCc1cccs1` (centres undefined)?
BLM inh: -2.8%; L3MBTL1 block: -1.1%; APE1 inh-1: inconclusive; RECQ1 inh: inactive; KDM4E inh: 0.6%; APE1 inh-2: inconclusive

What do the screens show for `O=C1c2ccccc2C(=O)c2c([N+](=O)[O-])ccc(O)c21`?
BLM inh: -8.7%; L3MBTL1 block: -20.5%; APE1 inh-1: 28.2µM*; RECQ1 inh: 4.1%; KDM4E inh: -19.6%; DNA dye displace: inconclusive; Endo IV inh: -3.9%; APE1 inh-2: 14.1µM*; APE1 FP: -18.9%

How did O=C(Nc1ccccc1)c1cc(S(=O)(=O)NCc2ccncc2)ccc1Cl do in these assays?
BLM inh: -3.8%; APE1 inh-1: 10.5%

What do the screens show for `Cc1c(C)c2cc(Cl)c(O)c(CN(C)C)c2oc1=O`?
BLM inh: 0.0%; L3MBTL1 block: 3.3%; APE1 inh-1: -4.4%; RECQ1 inh: -0.5%; KDM4E inh: inconclusive

What do the screens show for `S=c1[nH]nc(-c2cc(-c3ccccc3)n[nH]2)n1/N=C/c1ccc(Cl)cc1`?
BLM inh: -10.2%; L3MBTL1 block: -7.4%; APE1 inh-1: -2.2%; RECQ1 inh: -15.1%; KDM4E inh: -28.2%

What do the screens show for `Cc1ccccc1-c1cc(=O)c2c(O)cccc2o1`?
BLM inh: 0.7%; APE1 inh-1: 8.3%; RECQ1 inh: -14.4%; KDM4E inh: -5.1%

How did COc1ccc(C(CNC(=O)COc2ccccc2C)N2CCCCC2)cc1 (centres undefined) do in these assays?
L3MBTL1 block: 2.3%; APE1 inh-1: -6.4%

How did O=c1cc(-c2ccc(O)cc2)oc2cc(O[C@H]3OC(CO)C(O)C(O)C3O)cc(O)c12 (some centres undefined) do in these assays?
BLM inh: 5.2%; APE1 inh-1: -7.1%; RECQ1 inh: -0.3%; KDM4E inh: -9.8%

Results for O=C(CCCCCNC(=O)c1ccccc1)N/N=C/c1ccco1 ?
BLM inh: -9.5%; L3MBTL1 block: -18.8%; APE1 inh-1: inconclusive; RECQ1 inh: 1.4%; KDM4E inh: -1.8%

How did CC(=O)c1cccc(NC(=O)c2ccc3c(c2)c(C)c(C)n3Cc2ccc(Cl)cc2)c1 do in these assays?
BLM inh: -6.8%

What do the screens show for `S=C(S)OC1CC2CC1C1CCCC21` (centres undefined)?
APE1 inh-1: 2.4%; RECQ1 inh: -1.6%; KDM4E inh: 15.2%; Endo IV inh: -11.9%[57.1 µM]; APE1 inh-2: -4.5%

What do the screens show for `COc1ccc(Cc2nnc(SCC(=O)Nc3cc(Cl)ccc3OC)[nH]c2=O)cc1`?
L3MBTL1 block: 4.7%; APE1 inh-1: -1.3%

Screening data as filed in PubChem BioAssay.
